# According to PubChem BioAssay (NCATS):
# “And” between values parts separate entries of the source, which are not always exact repeats. Identical values can stand only once. Results filed as inconclusive are left out. Where a call stands in place of a potency, no number is given. The source made the active and inactive calls. Calls come from the whole dose curve; as a rule, active = well fitted cell-killing curve with a large enough effect; inconclusive = small, poorly fitted or top-dose-only effect; inactive = flat fitted curve, though single readings scatter.
# Experiment: qHTS of pediatric cancer cell lines to identify multiple opportunities for drug repurposing: Primary screen for U-2 OS cells (AID 1347096); note: nearly all actives have a fitted effect of over 50% in size
# Details: U-2 OS viability, CellTiter-Glo luminescence, 48 h; series mostly up to 46 µM; activity change, negative = cytotoxic: at the top concentration
# Description: Drug repurposing or repositioning has been offered as a strategy for drug development in oncology programs. This approach has special potential for childhood cancers and other rare or orphan diseases, where the expected return on new drug development has been a disincentive to pharmaceuticals.
# In this project we exploit the poly-pharmacology of drugs to discover new indications via phenotypic screening of a panel of 19 well-characterized cell lines derived from solid tumors seen in children and adolescents. The goal is to identify approved drugs with previously unrecognized anticancer properties that has the potential to reveal new mechanisms and biological processes involved in carcinogenesis or drug resistance. We employed a titration-based paradigm (quantitative high-throughput screening or qHTS), where all compounds were tested at multiple concentrations for their effect on cell viability. Concentration-response curves (CRCs) were derived directly from the primary screen, and both potency and efficacy values were used to identify compounds with robust bioactivity profiles. We screened the NIH Chemical Genomics Center (NCGC) Pharmaceutical Collection (NPC) and Mechanism Interrogation Plate (MIPE) small molecule collections of approved and investigational compounds against these cell lines; and measured metabolically active cells after 48 hours of compound treatment as a proxy for cell viability.
# Assay Submitter: Nathalia J. Martinez, National Center for Advancing Translational Sciences, National Institutes of Health, Rockville, MD, USA; email: natalia.martinez@nih.gov
# [1] Shen, M et al. Quantitative high-throughput phenotypic screening of pediatric cancer cell lines identifies multiple opportunities for drug repurposing. Oncotarget 2017 Dec 19;9(4):4758-4772. PMID 29435139.
# The cells were obtained from University of North Carolina (UNC), Pediatric Preclinical Testing Program (PPT), and Coriell Institute (CI).
# qHTS cell viability assay:
# Cells were assayed in growth media at a density of 500-1,000 cells/well. Five microliters of cells were dispensed into 1,536-well, white, solid-bottom, TC-treated plates (Greiner Bio One) using a multidrop dispenser and incubated at 37 degrees C, 5% CO2, under a humidified atmosphere for 5 hours. Twenty-three nanoliters of compounds and controls (neutral control DMSO or positive control bortezomib at final concentration of 2.3 µM) were subsequently transferred by Kalypsys pintool. For primary screens, the MIPE collection was tested at 11-point dilutions (final concentrations range from 0.78 nM to 46 µM) and the NPC collection at 8-point dilutions (final concentrations range from 0.59 nM to 46 µM). Compounds tested in follow-up screens were assayed at 11-point dilutions. Cells were incubated for 48 hours, followed by addition of 3 µL of CellTiter-Glo (Promega). After a 15 min incubation at room temperature, samples were analyzed for luminescence intensity using a ViewLux High-throughput CCD imager equipped with clear filters.
# Potency is the fitted concentration of half-maximal effect.
Structure (SMILES),Potency,"activity change, negative = cytotoxic"
C[C@H]1c2cccc(O)c2C(O)=C2C(=O)[C@]3(O)C(O)=C(C(N)=O)C(=O)[C@@H](N(C)C)[C@@H]3[C@@H](O)[C@@H]21,inactive,
CN1CCC(=C2c3ccccc3CC(=O)c3sccc32)CC1,inactive,
OCCN(CCO)c1nc(N2CCCCC2)c2nc(N(CCO)CCO)nc(N3CCCCC3)c2n1,,-18.1% (inactive)
COc1cc2nc(N3CCN(C(=O)C4COc5ccccc5O4)CC3)nc(N)c2cc1OC (stereo not given),,-2.37% (inactive)
Nc1nnc(-c2cccc(Cl)c2Cl)c(N)n1,inactive,
CC1(CN2CCC(n3c(=O)[nH]c4ccccc43)CC2)OCc2ccccc2-n2cccc21 (stereo not given),inactive,
CN(C)CCOC(c1ccccc1)c1ccccc1,inactive,
NS(=O)(=O)c1cc2c(cc1Cl)NCNS2(=O)=O,inactive,
CC[N+](CC)(CC)CCOc1cccc(OCC[N+](CC)(CC)CC)c1OCC[N+](CC)(CC)CC,inactive,
CC1(C)O[C@H]2CC(=O)OC[C@]23[C@H]2CC[C@@]4(C)[C@H](c5ccoc5)OC(=O)[C@H]5O[C@]54[C@]2(C)C(=O)C[C@@H]13,inactive,
Cc1cn([C@H]2C[C@H](N=[N+]=[N-])[C@@H](CO)O2)c(=O)[nH]c1=O,inactive,
O=C(C1CCCCC1)N1CC(=O)N2CCc3ccccc3C2C1 (stereo not given),inactive,
O=C(CCCN1CCC(O)(c2ccc(Cl)cc2)CC1)c1ccc(F)cc1,inactive,
Cn1c(=O)c2[nH]cnc2n(C)c1=O,inactive,
CN(Cc1cnc2nc(N)nc(N)c2n1)c1ccc(C(=O)N[C@@H](CCC(=O)O)C(=O)O)cc1,,18.2% (inactive)
COc1ccc(C2CNC(=O)C2)cc1OC1CCCC1 (stereo not given),inactive,
NCCCCCC(=O)O,inactive,
O=c1[nH]cc(F)c(=O)[nH]1,inactive,
CC(=O)OCC(CCn1cnc2cnc(N)nc21)COC(C)=O,inactive,
O=C1c2c(O)ccc(O)c2C(=O)c2c(NCCNCCO)ccc(NCCNCCO)c21,18.7 µM (active) and 10.6 µM (active),

Structure (SMILES),Potency,"activity change, negative = cytotoxic"
COc1ccc(CCN(C)CCCC(C#N)(c2ccc(OC)c(OC)c2)C(C)C)cc1OC (stereo not given),inactive,
CC1COc2c(N3CCN(C)CC3)c(F)cc3c(=O)c(C(=O)O)cn1c23 (stereo not given),inactive,
Cc1ccccc1N1C(=O)c2cc(S(N)(=O)=O)c(Cl)cc2NC1C (stereo not given),inactive,
CCC1(c2ccccc2)C(=O)NCNC1=O,inactive,
COc1ccccc1OCC(O)CN1CCN(CC(=O)Nc2c(C)cccc2C)CC1 (stereo not given),inactive,
CN(C)CCC=C1c2ccccc2C=Cc2ccccc21,inactive,
CC(C)Cc1ccc(C(C)C(=O)O)cc1 (stereo not given),inactive,
O=C(c1ccc(F)cc1)C1CCN(CCn2c(=O)[nH]c3ccccc3c2=O)CC1,inactive,
CN1CCN2c3ccccc3Cc3ccccc3C2C1 (stereo not given),inactive,
CCOC(=O)C(C)(C)Oc1ccc(Cl)cc1,inactive,
NCCS(=O)(=O)O,inactive,
Cn1c(=O)c2c(ncn2C)n(C)c1=O,inactive,
CN(C)c1nc(N(C)C)nc(N(C)C)n1,inactive,
CCN1CCCC1CNC(=O)c1cc(S(=O)(=O)CC)c(N)cc1OC (stereo not given),inactive,
Clc1ccc2c(c1)C(N1CCNCC1)=Nc1ccccc1O2,inactive,
Clc1ccccc1C(c1ccccc1)(c1ccccc1)n1ccnc1,,-11.3% (inactive)
CN(C)C(=N)N=C(N)N,inactive,
OCCN1CCN(CCCN2c3ccccc3Sc3ccc(C(F)(F)F)cc32)CC1,inactive,
CCCCc1oc2ccccc2c1C(=O)c1cc(I)c(OCCN(CC)CC)c(I)c1,7.43 µM (active),
CC(C(=O)O)c1cccc(C(=O)c2ccccc2)c1 (stereo not given),inactive,
